This is an account of results in PubChem BioAssay (NCI).

Some test systems named below: NCI-H23 lung; NCI-H226 lung; NCI-H322M lung; HOP-62 NSCLC; NCI-H460 lung; HOP-92 NSCLC; NCI-H522 lung; A549/ATCC NSCLC; 786-0 renal; COLO 205 colon; DU-145 prostate; K-562 leukemia; MALME-3M melanoma; MDA-MB-231 breast; RXF 393 renal; SF-268 CNS; SF-295 CNS; SF-539 CNS; UACC-257 melanoma; M14 melanoma.
Common to all, as to assay: NCI-60 one-dose screen, 48 h (100 = growth as untreated, 0 = no growth, -100 = all killed)
Conditions in all cases: 10 µM unless noted

Compounds without any hit were thinned out: in the full panel of roughly 83,000, 20% have a hit.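 In brief: 96-well plates, 48 h treatment, single concentration, percent growth endpoint.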 Values without a mark were called inactive. Activity calls are given as the source filed them. How the source made its calls: active means growth percent below 10; inactive means the rest.

In the case of `C=C(c1ccc(C(=O)O)cn1)c1cc2c(cc1C)C(C)(C)CCC2(C)C`, the growth is 80.3% with NCI-H23 lung; 81% in the assay with NCI-H226 lung; 108% in the assay with NCI-H322M lung; 87.3% with HOP-62 NSCLC; 92.4% in the assay on NCI-H460 lung; 71.5% in the assay on HOP-92 NSCLC. For the same compound, the growth is 65.4% in the assay with NCI-H522 lung; 57.3% in the assay on A549/ATCC NSCLC; 114% in the assay with 786-0 renal; 109% in the assay on COLO 205 colon; 93.7% with DU-145 prostate; 92.3% in the assay with K-562 leukemia. The growth in the assay with MALME-3M melanoma was 76.9%; in the assay with MDA-MB-231 breast it was 93.8%; in the assay with RXF 393 renal, 102%; with SF-268 CNS it was 76.5%; in the assay with SF-295 CNS it was 83.2%; with SF-539 CNS, 86.3%. Besides, the growth with UACC-257 melanoma was 84%; in the assay on M14 melanoma, 88.5%.
In the case of `CCCCCCCCCCCCCCCCCCOc1ccccc1CC(=O)OCC[N+]1(C)CCOCC1`, the growth with NCI-H23 lung was 66.5%; with NCI-H226 lung, 49.8%; in the assay with NCI-H322M lung, 79.8%; in the assay on HOP-62 NSCLC it was 55.6%; in the assay on NCI-H460 lung it was 69.2%; in the assay with HOP-92 NSCLC, 44.2%. For the same compound, the growth is 39.9% in the assay on NCI-H522 lung; 62.6% in the assay on A549/ATCC NSCLC; 68.3% in the assay with 786-0 renal; 65.6% in the assay on COLO 205 colon; 70.8% in the assay with DU-145 prostate; 58% in the assay on K-562 leukemia. In addition, the growth was 67.2% in the assay on MALME-3M melanoma; 49.8% with MDA-MB-231 breast; 1.62% (active) in the assay with RXF 393 renal; 36.2% in the assay with SF-268 CNS; 87.3% in the assay on SF-295 CNS; 71.6% in the assay with SF-539 CNS. The growth is 103% in the assay on UACC-257 melanoma and 69.9% with M14 melanoma.
As for `CC1(C)CC[C@]2(C(=O)O)CC[C@]3(C)C(=CC[C@@H]4[C@@]5(C)C[C@@H](Cc6cn([C@@H]7O[C@H](CO)[C@@H](O)[C@H](O)[C@H]7O)nn6)[C@H](O)C(C)(C)[C@@H]5CC[C@]43C)[C@@H]2C1`, the growth was 104% in the assay on NCI-H23 lung; 98.3% in the assay with NCI-H226 lung; 97.4% in the assay with NCI-H322M lung; 89.2% with HOP-62 NSCLC; 106% with NCI-H460 lung; 102% in the assay with HOP-92 NSCLC. Further, the growth in the assay on NCI-H522 lung is 106%; in the assay with A549/ATCC NSCLC, 85%; in the assay with 786-0 renal, 95.8%; with COLO 205 colon, 113%; in the assay with DU-145 prostate, 112%; in the assay on K-562 leukemia, 90%. The growth in the assay with MALME-3M melanoma is 112%; with MDA-MB-231 breast, 97.2%; in the assay with RXF 393 renal, 106%; in the assay with SF-268 CNS, 103%; with SF-295 CNS, 99.3%; in the assay on SF-539 CNS, 101%. The growth is 88.8% in the assay on UACC-257 melanoma and 97.5% in the assay on M14 melanoma.
Consider `Cc1ccc(-c2nc(C#N)c(S(=O)(=O)NCCO)o2)cc1`, for which the growth in the assay on NCI-H23 lung was 82.3%; in the assay with NCI-H226 lung, 86.6%; in the assay on NCI-H322M lung it was 92%; in the assay on HOP-62 NSCLC, 90.4%; in the assay on NCI-H460 lung, 88.6%; in the assay with HOP-92 NSCLC, 66.1%. The growth in the assay with NCI-H522 lung is -4.75% (active); in the assay on A549/ATCC NSCLC it was 90%; with 786-0 renal, 61.3%; in the assay with COLO 205 colon, 43.1%; in the assay on DU-145 prostate it was 90%; with K-562 leukemia it was 29.8%. For the same compound, the growth with MALME-3M melanoma was 75.5%; in the assay on MDA-MB-231 breast it was 75.6%; with RXF 393 renal, 56.6%; with SF-268 CNS it was 87.4%; in the assay on SF-295 CNS, 101%; in the assay on SF-539 CNS, 46.6%. The growth was 71.4% with UACC-257 melanoma and 32.5% with M14 melanoma.
For the compound `CC(C)CCSc1nc(Nc2ccccc2)c(C#N)c(-c2ccccc2)n1`, the growth in the assay on NCI-H23 lung was 50.1%; in the assay with NCI-H226 lung, 90.3%; in the assay with NCI-H322M lung it was 34.3%; in the assay on HOP-62 NSCLC, 19.7%; in the assay with NCI-H460 lung, 14.6%; in the assay with HOP-92 NSCLC it was 21.8%. Also, the growth was 69.8% in the assay on NCI-H522 lung; 14.8% in the assay with A549/ATCC NSCLC; 8.79% (active) with 786-0 renal; 46% in the assay on COLO 205 colon; 61.9% in the assay on DU-145 prostate; 48.6% in the assay on K-562 leukemia. Moreover, the growth in the assay on MALME-3M melanoma is 37.4%; in the assay with MDA-MB-231 breast, 8.82% (active); with RXF 393 renal, 23.1%; in the assay with SF-268 CNS it was 60%; in the assay with SF-295 CNS, 32%; in the assay with SF-539 CNS, 18.4%. The growth is 88.2% with UACC-257 melanoma and 71.4% in the assay on M14 melanoma.
Take `COc1ccc(-c2cc(-c3ccc(OC)cc3)nc(NCCCNc3ccnc4cc(Cl)ccc34)n2)cc1`: the growth was 81.3% with NCI-H23 lung; 70.5% in the assay on NCI-H226 lung; 98.4% in the assay on NCI-H322M lung; 87.4% in the assay on HOP-62 NSCLC; -39.5% (active) in the assay on NCI-H460 lung; 55.9% in the assay on HOP-92 NSCLC. Also, the growth in the assay on NCI-H522 lung was 87.4%; with A549/ATCC NSCLC, 17.8%; in the assay on 786-0 renal, -88.6% (active); in the assay with COLO 205 colon, 2.44% (active); with DU-145 prostate, -2.21% (active); with K-562 leukemia it was -14.3% (active). The growth with MALME-3M melanoma was -75.6% (active); in the assay with MDA-MB-231 breast, 76.7%; in the assay with RXF 393 renal it was 24.2%; in the assay with SF-268 CNS, 85.3%; with SF-295 CNS, 83.8%; in the assay with SF-539 CNS, 63.4%. For the same compound, the growth is 46.2% in the assay on UACC-257 melanoma and 33.3% in the assay with M14 melanoma.
For the compound `CCCCCCCCn1ccc2cc(NC(=O)Cn3cc(CN4CCCCCC4)nn3)ccc21`, the growth is 52.3% in the assay on NCI-H23 lung; 38.6% with NCI-H226 lung; 26.7% in the assay on NCI-H322M lung; 55.7% in the assay on HOP-62 NSCLC; -58.7% (active) in the assay on NCI-H460 lung; 24% in the assay on HOP-92 NSCLC. The growth in the assay on NCI-H522 lung is 52.4%; in the assay with A549/ATCC NSCLC it was 50.6%; in the assay with 786-0 renal, -71.9% (active); in the assay on COLO 205 colon, -70.1% (active); in the assay on DU-145 prostate, 30.7%; with K-562 leukemia, -62.2% (active). Moreover, the growth in the assay on MALME-3M melanoma is -88.6% (active); in the assay on MDA-MB-231 breast, -26% (active); in the assay with RXF 393 renal, 29.2%; with SF-268 CNS, 15.5%; with SF-295 CNS, -71.3% (active); in the assay with SF-539 CNS, -73.9% (active). The growth in the assay on UACC-257 melanoma was -49.2% (active); in the assay on M14 melanoma it was -68.3% (active).
